From PubChem BioAssay AID1159580 (chemical genetic matrix, 2015)
Where “and” joins values, the source holds several entries; their conditions need not be identical. Equal values may be shown once. Out of some 5,500 compounds screened, about 2,000 (36%) were called active. Another 18% or so got no clear call; they are omitted. This is one part of the list. Values without a mark were called inactive. Rule as the data show it: active = normalized growth mostly below about 0.91 (no sharp cut-off); inconclusive = no clear call, values can overlap the other calls; inactive = mostly above about 0.92.

Assay: chemical genetic growth profiling, strain panel (AID 1159580);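 also: tested at 20 µM; growth read once vehicle control cultures reached saturation at 30 °C; 1 = growth at the plate median or of vehicle wells; lower values mean less growth of the strain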
Details: growth OD
[1] = S. cerevisiae deletion strains, locus YBR021W, strain FUR4, active compounds read low
[2] = S. cerevisiae deletion strains, locus YBR229C, strain ROT2, active compounds read low
[3] = S. cerevisiae deletion strains, locus YCL029C, strain bik1, active compounds read low
[4] = S. cerevisiae deletion strains, locus YDL035C, strain GPR1, active compounds read low
[5] = S. cerevisiae deletion strains, locus YDL074C, strain BRE1, active compounds read low
[6] = S. cerevisiae deletion strains, locus YDL101C, strain DUN1, active compounds read low
[7] = S. cerevisiae deletion strains, locus YDL185W, strain tfp1, active compounds read low
[8] = S. cerevisiae deletion strains, locus YDL192W, strain arf1, active compounds read low
[9] = S. cerevisiae deletion strains, locus YDR101C, strain arx1, active compounds read low
[10] = S. cerevisiae deletion strains, locus YDR162C, strain NBP2, active compounds read low
[11] = S. cerevisiae deletion strains, locus YDR318W, strain mcm21, active compounds read low
[12] = S. cerevisiae deletion strains, locus YDR388W, active compounds read low
[13] = S. cerevisiae deletion strains, locus YDR502C, strain sam2, active compounds read low
[14] = S. cerevisiae deletion strains, locus YEL061C, strain CIN8, active compounds read low
[15] = S. cerevisiae deletion strains, locus YER110C, active compounds read low
[16] = S. cerevisiae deletion strains, locus YER155C, strain BEM2, active compounds read low
[17] = S. cerevisiae deletion strains, locus YER167W, strain BCK2, active compounds read low
[18] = S. cerevisiae deletion strains, locus YGL078C, strain dbp3, active compounds read low
[19] = S. cerevisiae deletion strains, locus YGL086W, strain mad1, active compounds read low
[20] = S. cerevisiae deletion strains, locus YGL248W, strain PDE1, active compounds read low
[21] = S. cerevisiae deletion strains, locus YGR135W, strain pre9, active compounds read low
[22] = S. cerevisiae deletion strains, locus YGR252W, strain gcn5, active compounds read low
[23] = S. cerevisiae deletion strains, locus YHR030C, strain SLT2, active compounds read low
[24] = S. cerevisiae deletion strains, locus YHR079C, strain IRE1 (second series), active compounds read low
[25] = S. cerevisiae deletion strains, locus YHR094C, strain hxt1, active compounds read low
[26] = S. cerevisiae deletion strains, locus YHR129C, strain ARP1, active compounds read low
[27] = S. cerevisiae deletion strains, locus YHR200W, strain rpn10, active compounds read low
[28] = S. cerevisiae deletion strains, locus YIL066C, strain RNR3, active compounds read low
[29] = S. cerevisiae deletion strains, locus YIL073C, strain SPO22, active compounds read low
[30] = S. cerevisiae deletion strains, locus YIL125W, strain kgd1, active compounds read low
[31] = S. cerevisiae deletion strains, locus YIR030C, strain dcg1, active compounds read low
[32] = S. cerevisiae deletion strains, locus YJL095W, strain BCK1, active compounds read low
[33] = S. cerevisiae deletion strains, locus YJL134W, strain LCB3, active compounds read low
[34] = S. cerevisiae deletion strains, locus YJL168C, strain set2, active compounds read low
[35] = S. cerevisiae deletion strains, locus YJL187C, strain SWE1 (second series), active compounds read low
[36] = S. cerevisiae deletion strains, locus YJR043C, strain POL32, active compounds read low
[37] = S. cerevisiae deletion strains, locus YKL009W, strain mrt4, active compounds read low
[38] = S. cerevisiae deletion strains, locus YKL068W, active compounds read low
[39] = S. cerevisiae deletion strains, locus YKL085W, strain MDH1 (second series), active compounds read low
[40] = S. cerevisiae deletion strains, locus YKL085W, strain MDH1, active compounds read low
[41] = S. cerevisiae deletion strains, locus YKR001C, strain vps1, active compounds read low
[42] = S. cerevisiae deletion strains, locus YLR039C, strain RIC1, active compounds read low
[43] = S. cerevisiae deletion strains, locus YLR058C, strain SHM2, active compounds read low
[44] = S. cerevisiae deletion strains, locus YLR102C, strain apc9, active compounds read low
[45] = S. cerevisiae deletion strains, locus YLR262C, strain YPT6, active compounds read low
[46] = S. cerevisiae deletion strains, locus YLR268W, strain sec22, active compounds read low
[47] = S. cerevisiae deletion strains, locus YLR330W, strain CHS5, active compounds read low
[48] = S. cerevisiae deletion strains, locus YLR342W, strain FKS1 (second series), active compounds read low
[49] = S. cerevisiae deletion strains, locus YLR371W, strain rom2, active compounds read low
[50] = S. cerevisiae deletion strains, locus YLR418C, strain cdc73, active compounds read low
[51] = S. cerevisiae deletion strains, locus YML016C, strain PPZ1, active compounds read low
[52] = S. cerevisiae deletion strains, locus YML032C, strain rad52, active compounds read low
[53] = S. cerevisiae deletion strains, locus YML124C, strain tub3, active compounds read low
[54] = S. cerevisiae deletion strains, locus YMR078C, strain ctf18, active compounds read low
[55] = S. cerevisiae deletion strains, locus YMR223W, strain ubp8, active compounds read low
[56] = S. cerevisiae deletion strains, locus YMR307W, strain GAS1, active compounds read low
[57] = S. cerevisiae deletion strains, locus YNL067W, strain RPL9B, active compounds read low
[58] = S. cerevisiae deletion strains, locus YNL233W, strain BNI4, active compounds read low
[59] = S. cerevisiae deletion strains, locus YNL250W, strain rad50, active compounds read low
[60] = S. cerevisiae deletion strains, locus YNL271C, strain bni1, active compounds read low
[61] = S. cerevisiae deletion strains, locus YNL298W, strain CLA4, active compounds read low
[62] = S. cerevisiae deletion strains, locus YNL307C, strain MCK1, active compounds read low
[63] = S. cerevisiae deletion strains, locus YNR052C, strain pop2, active compounds read low
[64] = S. cerevisiae deletion strains, locus YOL012C, strain htz1
[65] = S. cerevisiae deletion strains, locus YOL147C, strain pex11, active compounds read low
[66] = S. cerevisiae deletion strains, locus YOR061W, strain CKA2, active compounds read low
[67] = S. cerevisiae deletion strains, locus YOR069W, strain VPS5, active compounds read low
[68] = S. cerevisiae deletion strains, locus YOR136W, strain idh2, active compounds read low
[69] = S. cerevisiae deletion strains, locus YOR144C, strain elg1, active compounds read low
[70] = S. cerevisiae deletion strains, locus YOR184W, strain ser1, active compounds read low
[71] = S. cerevisiae deletion strains, locus YOR316C, strain cot1, active compounds read low
[72] = S. cerevisiae deletion strains, locus YPR119W, strain clb2, active compounds read low
[73] = S. cerevisiae deletion strains, locus YPR141C, strain kar3, active compounds read low
[74] = S. cerevisiae deletion strains, locus YPR163C, strain tif3, active compounds read low
[75] = S. cerevisiae deletion strains, locus YPR167C, strain met16, active compounds read low
[76] = S. cerevisiae deletion strains, strain wtn01, active compounds read low

## Oc1cc(O)cc(/C=C/c2ccccc2)c1
[1]
  normalized growth: 1.1
[2]
  normalized growth: 1
[3]
  normalized growth: 0.973
[4]
  normalized growth: 1.01
[5]
  normalized growth: 0.983
[6]
  normalized growth: 0.978
[7]
  normalized growth: 0.959
[8]
  normalized growth: 0.977
[9]
  normalized growth: 1.04
S. cerevisiae deletion strains, locus YDR150W, strain NUM1, active compounds read low
  normalized growth: 0.998
[10]
  normalized growth: 0.996
[11]
  normalized growth: 0.965
[12]
  normalized growth: 0.987
[13]
  normalized growth: 0.962
[14]
  normalized growth: 1
[15]
  normalized growth: 0.977
[16]
  normalized growth: 0.995
[17]
  normalized growth: 1.01
[18]
  normalized growth: 0.953
[19]
  normalized growth: 0.995
[20]
  normalized growth: 0.957
[21]
  normalized growth: 0.921
[22]
  normalized growth: 0.88
[23]
  normalized growth: 1
[24]
  normalized growth: 0.976
[25]
  normalized growth: 0.987
[26]
  normalized growth: 0.99
[27]
  normalized growth: 0.981
[28]
  normalized growth: 1.01
[29]
  normalized growth: 0.963
[30]
  normalized growth: 1.01
[31]
  normalized growth: 0.983
[32]
  normalized growth: 0.961
[33]
  normalized growth: 1.01
[34]
  normalized growth: 0.974
[35]
  normalized growth: 0.966
[36]
  normalized growth: 1.03
[37]
  normalized growth: 0.964
[38]
  normalized growth: 0.994
[39]
  normalized growth: 0.994
[40]
  normalized growth: 0.994
[41]
  normalized growth: 0.987
[42]
  normalized growth: 1.03
[43]
  normalized growth: 0.996
[44]
  normalized growth: 0.992
[45]
  normalized growth: 1.02
[46]
  normalized growth: 1.02
[47]
  normalized growth: 0.993
[48]
  normalized growth: 1.07
[49]
  normalized growth: 0.933
[50]
  normalized growth: 0.797 (active)
[51]
  normalized growth: 0.998
[52]
  normalized growth: 0.993
[53]
  normalized growth: 0.982
[54]
  normalized growth: 0.984
[55]
  normalized growth: 0.977
[56]
  normalized growth: 1
[57]
  normalized growth: 0.968
S. cerevisiae deletion strains, locus YNL128W, strain TEP1, active compounds read low
  normalized growth: 0.977
S. cerevisiae deletion strains, locus YNL153C, strain GIM3, active compounds read low
  normalized growth: 0.96
[58]
  normalized growth: 0.981
[59]
  normalized growth: 0.935
[60]
  normalized growth: 0.984
[61]
  normalized growth: 1.02
[62]
  normalized growth: 0.991
[63]
  normalized growth: 0.977
S. cerevisiae deletion strains, locus YOL006C, strain TOP1, active compounds read low
  normalized growth: 1.15
[64]
  normalized growth: 1.16
[65]
  normalized growth: 0.977
[66]
  normalized growth: 1.01
[67]
  normalized growth: 0.989
[68]
  normalized growth: 0.984
[69]
  normalized growth: 0.999
[70]
  normalized growth: 1.05
[71]
  normalized growth: 0.984
S. cerevisiae deletion strains, locus YPL241C, strain CIN2, active compounds read low
  normalized growth: 1
[72]
  normalized growth: 0.978
[73]
  normalized growth: 0.969
[74]
  normalized growth: 0.99
[75]
  normalized growth: 0.957
[76]
  normalized growth: 1
S. cerevisiae strains, strain wild type, active compounds read low
  normalized growth: 1.01

## C/C=C/c1ccc(OC)cc1
[1]
  normalized growth: 0.987
[2]
  normalized growth: 1.01
[3]
  normalized growth: 1.02
[4]
  normalized growth: 1.01
[5]
  normalized growth: 1.03
[6]
  normalized growth: 1.03
[7]
  normalized growth: 1.01
[8]
  normalized growth: 1.01
[9]
  normalized growth: 1.02
[10]
  normalized growth: 1.02
[11]
  normalized growth: 1
[12]
  normalized growth: 1
[13]
  normalized growth: 0.998
[14]
  normalized growth: 1.01
[15]
  normalized growth: 1.02
[16]
  normalized growth: 1.01
[17]
  normalized growth: 1
[18]
  normalized growth: 0.999
[19]
  normalized growth: 1.02
[20]
  normalized growth: 1.01
[21]
  normalized growth: 1
[22]
  normalized growth: 1.01
[23]
  normalized growth: 1.01 and 0.942
[24]
  normalized growth: 1.01
S. cerevisiae deletion strains, locus YHR079C, strain IRE1, active compounds read low
  normalized growth: 0.948
[25]
  normalized growth: 1.01
[26]
  normalized growth: 1.01
[27]
  normalized growth: 1.01
[28]
  normalized growth: 1.01
[29]
  normalized growth: 1.03
[30]
  normalized growth: 1.01
[31]
  normalized growth: 1.02
[32]
  normalized growth: 1.03 and 0.941
[33]
  normalized growth: 1.01
[34]
  normalized growth: 1.01
[35]
  normalized growth: 1.03
[36]
  normalized growth: 1.01
S. cerevisiae deletion strains, locus YJR066W, strain TOR1, active compounds read low
  normalized growth: 0.902
[37]
  normalized growth: 1.02
[38]
  normalized growth: 1
[39]
  normalized growth: 1.01
[40]
  normalized growth: 1.01
S. cerevisiae deletion strains, locus YKL190W, strain CNB1, active compounds read low
  normalized growth: 1.01
[41]
  normalized growth: 0.998
[42]
  normalized growth: 1.03
[43]
  normalized growth: 1.01
[44]
  normalized growth: 1.01
S. cerevisiae deletion strains, locus YLR113W, strain HOG1, active compounds read low
  normalized growth: 0.91
[45]
  normalized growth: 1.05
[46]
  normalized growth: 1.03
[47]
  normalized growth: 1.01
[48]
  normalized growth: 0.986
[49]
  normalized growth: 1.02
[50]
  normalized growth: 0.989
[51]
  normalized growth: 1.01
[52]
  normalized growth: 0.99
[53]
  normalized growth: 1.01
[54]
  normalized growth: 1.01
[55]
  normalized growth: 1.01
[56]
  normalized growth: 0.968
[57]
  normalized growth: 1.03
S. cerevisiae deletion strains, locus YNL183C, strain NPR1, active compounds read low
  normalized growth: 0.904
[58]
  normalized growth: 1.02
[59]
  normalized growth: 1.02
[60]
  normalized growth: 1
[61]
  normalized growth: 0.988
[62]
  normalized growth: 1
[63]
  normalized growth: 1.01
[64]
  normalized growth: 0.756
[65]
  normalized growth: 1.01
[66]
  normalized growth: 1.01
[67]
  normalized growth: 1.01
[68]
  normalized growth: 1.01
[69]
  normalized growth: 1
[70]
  normalized growth: 1.01
S. cerevisiae deletion strains, locus YOR231W, strain MKK1, active compounds read low
  normalized growth: 0.953
[71]
  normalized growth: 1
S. cerevisiae deletion strains, locus YPL055C, strain LGE1, active compounds read low
  normalized growth: 1.03
S. cerevisiae deletion strains, locus YPL256C, strain CLN2, active compounds read low
  normalized growth: 0.927
[72]
  normalized growth: 1.01
[73]
  normalized growth: 1.01
[74]
  normalized growth: 1
[75]
  normalized growth: 1.01
[76]
  normalized growth: 1.01
